According to PubChem BioAssay (EPA / NIEHS):
Values joined by “and” are separate entries in the source; they are usually repeats but may differ in a detail not shown here. Equal entries are not always repeated. Some compounds were tested as several samples or in several runs, with calls that do not always agree. Active and inactive are the calls of the source. How the source made its calls: active means hit-call score of the fitted dose curve at least 0.9, where 1 is the maximum; inactive means score below 0.9.

Tests used:
[1] = read-out: Interleukin-8 (IL8), CXCL8 (gene 3576); experiment: BSK_MyoF_IL8: BioMAP Diversity Plus: MyoF Assay for Interleukin-8 (IL8) Biomarker Activity (AID 2284261); settings: primary human lung fibroblasts
Outline: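 IL-8 levels were measured by ELISA in human lung fibroblasts harvested 24 h after compound addition. Responses were analysed as gain of signal over the DMSO baseline.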

[2] = read-out: Decorin, DCN (gene 1634); experiment: BSK_MyoF_Decorin: BioMAP Diversity Plus: MyoF Assay for Decorin Biomarker Activity (AID 2284265); settings: primary human lung fibroblasts
Outline: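 Compound is added to lung fibroblast cultures; cells incubate 24 h; decorin is then measured by ELISA; the response is analysed upward against DMSO controls.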

[3] = BSK_MyoF_SRB: Viability Assessment in the BioMAP Diversity Plus: MyoF Assay (AID 2284267); settings: primary human lung fibroblasts;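 further: total protein by SRB absorbance in parallel cultures as cytotoxicity measure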
Outline: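 Cytotoxicity read-out: after 10% TCA fixation, parallel human lung fibroblast cultures were stained with 0.1% SRB at 24 h post-dosing and read at 560 nm; DMSO served as baseline.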

[4] = read-out: Matrix Metallopeptidase 1 (MMP1), MMP1 (gene 4312); experiment: BSK_MyoF_MMP1: BioMAP Diversity Plus: MyoF Assay for Matrix Metallopeptidase 1 (MMP1) Biomarker Activity (AID 2284268); settings: primary human lung fibroblasts
Outline: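 Lung fibroblast cultures were dosed with test chemicals and, after 24 h, MMP1 levels were measured by ELISA; responses were referenced to DMSO and analysed for increases.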

[5] = read-out: Intercellular Adhesion Molecule 1 (ICAM1), ICAM1 (gene 3383); experiment: BSK_BF4T_ICAM1: BioMAP Diversity Plus: BF4T Assay for Intercellular Adhesion Molecule 1 (ICAM1) Biomarker Activity (AID 2284260); settings: primary human bronchial epithelial cells with fibroblasts
Outline: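 ICAM-1 levels measured by ELISA after 24 h chemical treatment of bronchial epithelial cell/dermal fibroblast co-cultures, read against DMSO baseline. Overt cytotoxicity checked in parallel cultures by sulforhodamine B staining.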

[6] = read-out: Interleukin-8 (IL8), CXCL8 (gene 3576); experiment: BSK_BF4T_IL8: BioMAP Diversity Plus: BF4T Assay for Interleukin-8 (IL8) Biomarker Activity (AID 2284263); settings: primary human bronchial epithelial cells with fibroblasts
Outline: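 Human bronchial epithelial cells with dermal fibroblasts co-culture; IL-8 measured by ELISA 24 hours after dosing, fitted vs DMSO. Cytotoxicity tracked in parallel cultures by SRB total-protein staining.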

[7] = read-out: Interleukin-1 alpha (IL1a), IL1A (gene 3552); experiment: BSK_BF4T_IL1a: BioMAP Diversity Plus: BF4T Assay for Interleukin-1 alpha (IL1a) Biomarker Activity (AID 2284264); settings: primary human bronchial epithelial cells with fibroblasts
Outline: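 ELISA read-out of IL-1α from bronchial epithelial cell/dermal fibroblast co-cultures 24 h after compound addition. Increases scored against DMSO negative control. Cytotoxicity monitored by sulforhodamine B staining of parallel cultures.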

[8] = read-out: Matrix Metallopeptidase 3 (MMP3), MMP3 (gene 4314); experiment: BSK_BF4T_MMP3: BioMAP Diversity Plus: BF4T Assay for Matrix Metallopeptidase 3 (MMP3) Biomarker Activity (AID 2284271); settings: primary human bronchial epithelial cells with fibroblasts
Outline: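 MMP-3 level read by ELISA after 24 h chemical exposure of bronchial epithelial cell/dermal fibroblast co-cultures, fitted upward relative to DMSO. Parallel cultures stained with 0.1% SRB after TCA fixation gauge overt cytotoxicity.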

[9] = read-out: Plasminogen Activator Inhibitor-1 (PAI1), SERPINE1 (gene 5054); experiment: BSK_BF4T_PAI1: BioMAP Diversity Plus: BF4T Assay for Plasminogen Activator Inhibitor-1 (PAI1) Biomarker Activity (AID 2284273); settings: primary human bronchial epithelial cells with fibroblasts
Outline: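 PAI-1 levels quantified by ELISA 24 h post-dosing in bronchial epithelial cell plus dermal fibroblast cultures. Signal gain referenced to DMSO baseline. Sulforhodamine B total-protein staining of parallel wells checked cytotoxicity.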

[10] = BSK_BF4T_SRB: Viability Assessment in the BioMAP Diversity Plus: BF4T Assay (AID 2284274); settings: primary human bronchial epithelial cells with fibroblasts
Outline: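 Cytotoxicity measured as total protein: cells fixed with 10% TCA, stained with 0.1% SRB, read at 560 nm. Bronchial epithelial/dermal fibroblast co-culture, 24 h after dosing, with positive-direction fitting relative to DMSO.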

Measured: AC50

Oc1cc2ccccc2cc1O
inactive: [1] | [2] | [3] | [4]

C=CC(=C)CC/C=C(\C)CCC=C(C)C
inactive: [1] | [2] | [3] | [4]

CN(CCO)S(=O)(=O)C(F)(F)C(F)(F)C(F)(F)C(F)(F)C(F)(F)C(F)(F)C(F)(F)C(F)(F)F
active: [6] 0.0245 µM
inactive: [5] | [1] | [6] | [7] | [2] | [3] | [4] | [8] | [9] | [10]

O=C(O)C(F)(F)OC(F)(F)C(F)(F)OC(F)(F)C(F)(F)OC(F)(F)C(F)(F)C(F)(F)C(F)(F)F
active: [5] 8.19 µM and 7.58 µM | [1] 46.8 µM and 44.5 µM | [6] 53.7 µM | [7] 11 µM and 13.4 µM | [2] 17.3 µM | [3] 13 µM and 9.16 µM | [8] 14.4 µM and 8.19 µM | [9] 19.1 µM and 16.2 µM
inactive: [6] | [2] | [4] | [10]

NC(=NCCCCCCN=C(N)/N=C(\N)Nc1ccc(Cl)cc1)/N=C(\N)Nc1ccc(Cl)cc1
active: [1] 5.05 µM | [2] 9.05 µM | [3] 4.76 µM | [4] 9 µM

CC[N+](CC)(CC)Cc1ccccc1
inactive: [1] | [2] | [3] | [4]

O=C(NO)c1ccccc1
inactive: [1] | [2] | [3] | [4]

CCOC(=O)CN[C@@H](C(=O)N1CC[C@H]1C(=O)NCc1ccc(/C(N)=N/O)cc1)C1CCCCC1
inactive: [1] | [2] | [3] | [4]

COc1cc(OC)nc(NC(=O)NS(=O)(=O)Nc2ccccc2C(=O)N(C)C)n1
inactive: [1] | [2] | [3] | [4]

O=P(O)(O)CCC(F)(F)C(F)(F)C(F)(F)C(F)(F)C(F)(F)C(F)(F)C(F)(F)C(F)(F)F
inactive: [5] | [1] | [6] | [7] | [2] | [3] | [4] | [8] | [9] | [10]

COC1=CC(=O)C[C@@H](C)[C@]12Oc1c(Cl)c(OC)cc(OC)c1C2=O
inactive: [1] | [2] | [3]
active: [4] 20 µM

CCCCCc1ccc(O)cc1
inactive: [1] | [2]
active: [3] 28.7 µM | [4] 36.6 µM

O=C(O)CCC(F)(F)C(F)(F)C(F)(F)C(F)(F)C(F)(F)F
inactive: [5] | [1] | [6] | [7] | [2] | [3] | [4] | [8] | [9] | [10]

O=C(O)CCC(F)(F)C(F)(F)C(F)(F)C(F)(F)C(F)(F)C(F)(F)F
inactive: [5] | [1] | [6] | [7] | [2] | [3] | [4] | [8] | [9] | [10]

O=P(O)(O)CCC(F)(F)C(F)(F)C(F)(F)C(F)(F)C(F)(F)C(F)(F)F
inactive: [5] | [1] | [6] | [7] | [2] | [3] | [4] | [8] | [9] | [10]

Clc1ccc(Nc2nnc(Cc3ccncc3)c3ccccc23)cc1
inactive: [1] | [2] | [4]

CN(C)c1ccc(C(=C2C=CC(=[N+](C)C)C=C2)c2ccccc2)cc1
inactive: [2] | [4]
active: [1] 2.76 µM | [3] 0.485 µM

Cc1cccc2c1ccc1ccccc12
inactive: [1] | [2] | [3] | [4]
